Assay [1] in a line: NCI Yeast Anticancer Drug Screen. Data for the rad50 strain (AID 155).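 Also: 0% = growth of vehicle-only cultures of the same strain.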 The settings on record: S. cerevisiae rad50 strain growth inhibition, hits give high values. The essentials: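 A DNA repair-deficient yeast mutant serves as the test organism; compound-induced growth inhibition is calculated against vehicle-treated cells.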
The nature of assay [2]: NCI Yeast Anticancer Drug Screen. Data for the mec2-1 strain (AID 157). The settings on record: S. cerevisiae mec2-1 strain, hits give high values. The essentials:
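Compounds were applied to mec2-1 yeast cells. Their growth was then compared with that of vehicle-treated cultures to give growth inhibition.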

A short description of assay [3]: NCI Yeast Anticancer Drug Screen. Data for the sgs1 mgt1 strain (AID 161).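 Also: 0% = growth of cultures given vehicle only.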 The settings on record: S. cerevisiae sgs1 mgt1 strain, hits give high values. The gist of the method: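 Percent growth inhibition was derived by comparing compound-exposed mutant yeast with vehicle-exposed cultures. The strain carries alterations in DNA damage repair.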
Assay [4] can be described thus: NCI Yeast Anticancer Drug Screen. Data for the cln2 rad14 strain (AID 165).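 Also: 0% = growth equal to vehicle treated cultures.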 The settings on record: S. cerevisiae cln2 rad14 strain, hits give high values. The gist of the method: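 Strain: cln2 rad14 yeast, altered in cell cycle control and DNA damage repair. Read-out: growth inhibition vs vehicle.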
A short description of assay [5]: NCI Yeast Anticancer Drug Screen. Data for the bub3 strain (AID 167). The settings on record: S. cerevisiae bub3 mutant strain, hits give high values. The gist of the method: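 Inhibition values come from growth of compound-treated mutant yeast normalised to vehicle-treated controls.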
The nature of assay [6]: NCI Yeast Anticancer Drug Screen. Data for the mlh1 rad18 strain (AID 175). The settings on record: S. cerevisiae mlh1 rad18 strain growth inhibition, hits give high values. The gist of the method:
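A repair-deficient yeast strain is exposed to test compound, and growth is scored relative to vehicle-treated controls.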

Setting [7] is: at 5.0 µM (retest, dose inferred, filed as 0.5).
[8] abbreviates: at 50.0 µM (retest, dose inferred, filed as 5.0).

We go through 10 compounds from PubChem BioAssay (NCI).

Each structure is given as a SMILES string. Compounds without any hit were thinned out: in the full panel of roughly 79,000, 15% have a hit. Unmarked numbers belong to inactive results. Activity calls are given as the source filed them. Rule as the data show it: active = growth inhibition above about 70%; inactive = the rest.

Turning to `Cc1cc(Cl)c(C(C)C)cc1O`, the growth inhibition in assay [1] (setting [7]) was 17%; in assay [1] (setting [8]), 62%; in assay [1] (at 50.0 µM), 53.2%; in assay [2] (setting [7]) it was -4%; in assay [2] (setting [8]) it was 61%; in assay [2] (at 50.0 µM), 48.2%. For the same compound, the growth inhibition in assay [3] (setting [7]) was 3%; in assay [3] (setting [8]) it was 55%; in assay [3] (at 50.0 µM) it was 48.6%; in assay [4] (setting [7]) it was 2%; in assay [4] (setting [8]) it was 51%; in assay [4] (at 50.0 µM), 45%. The growth inhibition is 7% in assay [5] (setting [7]); 55% in assay [5] (setting [8]); 24.4% in assay [5] (at 50.0 µM); 8% in assay [6] (setting [7]); 58% in assay [6] (setting [8]); 63.4% in assay [6] (at 50.0 µM).
`Cn1c(=O)nc2n(-c3ccc(Cl)cc3)c3cc(Cl)ccc3nc-2c1=O`: the growth inhibition is 7% in assay [1] (setting [7]); 20% in assay [1] (setting [8]); 20.6% in assay [1] (at 50.0 µM); 4% in assay [2] (setting [7]); 9% in assay [2] (setting [8]); 24.1% in assay [2] (at 50.0 µM). In addition, the growth inhibition in assay [3] (setting [7]) was 9%; in assay [3] (setting [8]), 15%; in assay [3] (at 50.0 µM), 7.8%; in assay [4] (setting [7]) it was 15%; in assay [4] (setting [8]) it was 20%; in assay [4] (at 50.0 µM), 16.9%. Moreover, the growth inhibition was 17% in assay [5] (setting [7]); 18% in assay [5] (setting [8]); -6.9% in assay [5] (at 50.0 µM); 7% in assay [6] (setting [7]); 20% in assay [6] (setting [8]); 77% (active) in assay [6] (at 50.0 µM).
On to `Cc1cc(O)cc(C)c1[N+](=O)[O-]`, for which the growth inhibition in assay [1] (setting [7]) is 5%; in assay [1] (setting [8]), 25%; in assay [1] (at 50.0 µM), 55%; in assay [2] (setting [7]) it was 0%; in assay [2] (setting [8]) it was 24%; in assay [2] (at 50.0 µM), 49.8%. In addition, the growth inhibition in assay [3] (setting [7]) was -6%; in assay [3] (setting [8]), 41%; in assay [3] (at 50.0 µM), 79.6% (active); in assay [4] (setting [7]), -1%; in assay [4] (setting [8]), 20%; in assay [4] (at 50.0 µM) it was 23.6%. Moreover, the growth inhibition in assay [5] (setting [7]) is -1%; in assay [5] (setting [8]) it was 36%; in assay [5] (at 50.0 µM), 29.3%; in assay [6] (setting [7]) it was 4%; in assay [6] (setting [8]), 41%; in assay [6] (at 50.0 µM) it was 63.5%.
Take `O=C1C(=C2C(=O)c3ccccc3[N+]2=O)N([O-])c2ccccc21`: the growth inhibition is -2% in assay [1] (setting [7]); 36% in assay [1] (setting [8]); 69% in assay [1] (at 50.0 µM); -6% in assay [2] (setting [7]); 59% in assay [2] (setting [8]); 56% in assay [2] (at 50.0 µM). For the same compound, the growth inhibition was -3% in assay [3] (setting [7]); 52% in assay [3] (setting [8]); 84.3% (active) in assay [3] (at 50.0 µM); -10% in assay [4] (setting [7]); 15% in assay [4] (setting [8]); 68% in assay [4] (at 50.0 µM). Further, the growth inhibition in assay [5] (setting [7]) is -6%; in assay [5] (setting [8]), 31%; in assay [5] (at 50.0 µM) it was 57.8%; in assay [6] (setting [7]), -5%; in assay [6] (setting [8]) it was 56%; in assay [6] (at 50.0 µM), 85.5% (active).
Turning to `CCCCCCC(OCCC)OCCC`, the growth inhibition was -4% in assay [1] (setting [7]); -3% in assay [1] (setting [8]); 35.8% in assay [1] (at 50.0 µM); -28% in assay [2] (setting [7]); -1% in assay [2] (setting [8]); -15.6% in assay [2] (at 50.0 µM). The growth inhibition in assay [3] (setting [7]) was -3%; in assay [3] (setting [8]), -1%; in assay [3] (at 50.0 µM) it was 5%; in assay [4] (setting [7]) it was -2%; in assay [4] (setting [8]) it was 1%; in assay [4] (at 50.0 µM) it was 74% (active). For the same compound, the growth inhibition was -10% in assay [5] (setting [7]); -6% in assay [5] (setting [8]); -0.5% in assay [5] (at 50.0 µM); -2% in assay [6] (setting [7]); -1% in assay [6] (setting [8]); 38.4% in assay [6] (at 50.0 µM).
Take `CCC(c1ccccc1)N1C(=O)c2ccccc2S1(=O)=O` (stereo not given): the growth inhibition in assay [1] (setting [7]) is -3%; in assay [1] (setting [8]) it was -3%; in assay [1] (at 50.0 µM), 33.4%; in assay [2] (setting [7]), -2%; in assay [2] (setting [8]) it was 22%; in assay [2] (at 50.0 µM) it was 14.3%. For the same compound, the growth inhibition in assay [3] (setting [7]) was -1%; in assay [3] (setting [8]), -2%; in assay [3] (at 50.0 µM), 25.3%; in assay [4] (setting [7]), -6%; in assay [4] (setting [8]), -3%; in assay [4] (at 50.0 µM), -19.6%. Further, the growth inhibition in assay [5] (setting [7]) is 23%; in assay [5] (setting [8]), 50%; in assay [5] (at 50.0 µM), 92.2% (active); in assay [6] (setting [7]), -3%; in assay [6] (setting [8]) it was -2%; in assay [6] (at 50.0 µM) it was 32.5%.
As to `O=C(NC(=O)C(F)(F)F)Nc1ccc(Cl)cc1`, the growth inhibition in assay [1] (setting [7]) is 1%; in assay [1] (setting [8]) it was 0%; in assay [1] (at 50.0 µM), -35.8%; in assay [2] (setting [7]), -2%; in assay [2] (setting [8]), -8%; in assay [2] (at 50.0 µM), -1.15%. Further, the growth inhibition is 1% in assay [3] (setting [7]); 1% in assay [3] (setting [8]); 9.75% in assay [3] (at 50.0 µM); 4% in assay [4] (setting [7]); 0% in assay [4] (setting [8]); 57.1% in assay [4] (at 50.0 µM). The growth inhibition in assay [5] (setting [7]) is -1%; in assay [5] (setting [8]), -2%; in assay [5] (at 50.0 µM), 18.9%; in assay [6] (setting [7]), -1%; in assay [6] (setting [8]), -1%; in assay [6] (at 50.0 µM), 0.8%.
For `Cc1nn(C(=S)S)c(C)c1N=Nc1ccc(Br)cc1`, the growth inhibition in assay [1] (setting [7]) is 14%; in assay [1] (setting [8]), 97% (active); in assay [1] (at 50.0 µM), 99.4% (active); in assay [2] (setting [7]), 0%; in assay [2] (setting [8]), 99% (active); in assay [2] (at 50.0 µM), 99.6% (active). The growth inhibition was 8% in assay [3] (setting [7]); 99% (active) in assay [3] (setting [8]); 99.2% (active) in assay [3] (at 50.0 µM); -7% in assay [4] (setting [7]); 98% (active) in assay [4] (setting [8]); 99.4% (active) in assay [4] (at 50.0 µM). The growth inhibition in assay [5] (setting [7]) was -2%; in assay [5] (setting [8]), 98% (active); in assay [5] (at 50.0 µM), 82.2% (active); in assay [6] (setting [7]) it was 0%; in assay [6] (setting [8]), 99% (active); in assay [6] (at 50.0 µM), 99.2% (active).
With `O=C1C(c2ccccc2)CS(=O)(=O)CC1c1ccccc1` (stereo not given), the growth inhibition is -10% in assay [1] (setting [7]); 0% in assay [1] (setting [8]); 14% in assay [1] (at 50.0 µM); -8% in assay [2] (setting [7]); 7% in assay [2] (setting [8]); 2.85% in assay [2] (at 50.0 µM). The growth inhibition in assay [3] (setting [7]) was 5%; in assay [3] (setting [8]) it was 7%; in assay [3] (at 50.0 µM) it was 57.1%; in assay [4] (setting [7]), 3%; in assay [4] (setting [8]) it was -4%; in assay [4] (at 50.0 µM), 7%. Also, the growth inhibition was -3% in assay [5] (setting [7]); -12% in assay [5] (setting [8]); -7.65% in assay [5] (at 50.0 µM); 13% in assay [6] (setting [7]); 9% in assay [6] (setting [8]); 12.6% in assay [6] (at 50.0 µM).
Take `CC(Br)Cc1ccc2c(c1)OCO2` (stereo not given): the growth inhibition in assay [1] (setting [7]) was 3%; in assay [1] (setting [8]) it was 0%; in assay [1] (at 50.0 µM), 1.15%; in assay [2] (setting [7]), 2%; in assay [2] (setting [8]) it was -2%; in assay [2] (at 50.0 µM), 44.5%. The growth inhibition in assay [3] (setting [7]) is 3%; in assay [3] (setting [8]) it was -3%; in assay [3] (at 50.0 µM) it was 19.8%; in assay [4] (setting [7]), 3%; in assay [4] (setting [8]) it was -1%; in assay [4] (at 50.0 µM), -3.8%. For the same compound, the growth inhibition in assay [5] (setting [7]) was -10%; in assay [5] (setting [8]), -14%; in assay [5] (at 50.0 µM) it was -28.5%; in assay [6] (setting [7]) it was -4%; in assay [6] (setting [8]), 1%; in assay [6] (at 50.0 µM) it was -12.4%.
